Reference: PubChem BioAssay
Values without a mark were called inactive. The rule behind the calls is not given here.

Test: circadian clock period modulators, cell-based, LOPAC library, luminescence reporter (AID 2774);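 note: values are relative to mean of DMSO wells on each plate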
Conditions: circadian reporter cells, at 7 µM, actives lie on both sides
In the case of `N#CC(Cc1ccc(O)c(O)c1)C(=O)N1CCc2ccccc21` (stereo unspecified), the period change is reported as 0.025 h. Work on `CC1(NCC(O)COc2cccc3[nH]ccc23)CCC(C(C)(C)NC(=O)CBr)CC1` (stereo unspecified) yielded a period change of -0.095 h. For `O=C(O)CCC(NC(=O)c1ccccc1C(=O)O)C(=O)O` (stereo unspecified), the period change was -0.08 h. `COc1cc2nc(N3CC=[N+](C(=O)c4ccco4)CC3)nc(N)c2cc1OC` gave a period change of 0.01 h. `CCCCCCCCCCCCC/C=C/C(O)C(N)CO` (stereo unspecified) showed a period change of 0.015 h. Work on `CC(C)CN(C)c1nc(N)c(C(=O)N=C(N)N)nc1Cl` yielded a period change of 0 h. Compound `C[N+](C)(C)CCC(=O)c1cccc2ccccc12` has a period change of -0.475 h. For `CCCCCCCCCCCCCCCC(=O)NCC(COP(=O)([O-])OCC[N+](C)(C)C)OCC` (stereo unspecified), the period change was -0.285 h. In the case of `CN1C2CCC1CC(NC(=O)c1nn(C)c3ccccc13)C2` (stereo unspecified), the period change is reported as 0.265 h. For `CC(C)[C@@H]1NC(=O)[C@H](CCCCN)NC(=O)[C@@H](Cc2c[nH]c3ccccc23)NC(=O)[C@H](Cc2ccc(O)cc2)NC(=O)[C@H](C)N(C)C(=O)[C@H](Cc2ccccc2)NC1=O`, the period change was -0.2 h. Compound `NC(=NCc1ccc(Cl)c(Cl)c1)NC(=O)c1nc(Cl)c(N)nc1N` has a period change of 0.175 h. `CCN(CC)C(C)C(=O)N1c2ccccc2Sc2ccccc21` (stereo unspecified) gave a period change of 0.095 h. Compound `Cc1cc(N)c2ccccc2[n+]1CCCCCCCCCCCCCC[n+]1c(C)cc(N)c2ccccc21` has a period change of 0.11 h. `O=C(O)CCCCCC[C@H]1C(=O)NC(=O)N1CC[C@@H](O)C1CCCCC1` gave a period change of 0.18 h. For `CCn1c(=O)c2[nH]c(-c3ccccc3)nc2n(CC)c1=O`, the period change was -0.165 h. In the case of `CN1CCc2c(cc(O)c(O)c2Cl)C(c2cccc(Cl)c2)C1` (stereo unspecified), the period change is reported as 0.165 h. Compound `COc1cc(OC)cc(C(CNc2ncnc3c2ncn3[C@@H]2O[C@H](CO)[C@H](O)C2O)c2ccccc2C)c1` (stereo partly specified) has a period change of -0.11 h. In the case of `Cc1ccc(OCC(O)C(C)NC(C)C)c2c1CCC2` (stereo unspecified), the period change is reported as 0.02 h. With `Cc1ccc(C(=O)O[C@H](C(=O)O)[C@H](OC(=O)c2ccc(C)cc2)C(=O)O)cc1` (tested in a mixture with another compound) the period change was -0.105 h. `CCN1CCC[C@H]1CNC(=O)c1c(OC)ccc(I)c1O` showed a period change of 0.025 h. Compound `NC(N)=NCCSSCCN=C(N)N` has a period change of 0.065 h. For `NCCNC(=O)Cc1ccc(NC(=O)Cc2ccc(Nc3ncnc4c3ncn4[C@@H]3O[C@H](CO)[C@H](O)C3O)cc2)cc1` (stereo partly specified), the period change was -0.095 h. For `COc1cc(C(O)CO)ccc1O` (stereo unspecified) (tested in a mixture with another compound), the period change was 0.16 h. In the case of `COc1ccc(CCNC[C@@H](O)c2ccc(O)cc2)cc1OC`, the period change is reported as 0.05 h. Compound `O=C(Nc1cc(C(=O)Nc2ccc(S(=O)(=O)O)cc2S(=O)(=O)O)cc(C(=O)Nc2ccc(S(=O)(=O)O)cc2S(=O)(=O)O)c1)Nc1cc(C(=O)Nc2ccc(S(=O)(=O)O)cc2S(=O)(=O)O)cc(C(=O)Nc2ccc(S(=O)(=O)O)cc2S(=O)(=O)O)c1` has a period change of -0.05 h. `COC(=O)c1c(-c2cc(OC)c(OC)c(OC)c2)c2ccc(OCc3ccccn3)cc2c(=O)n1-c1ccc(N)cc1` showed a period change of 0.015 h.
